Counter-ions that a name gives are not always drawn.
How the values were obtained:
Experiment in all cases: Euclidean distance of Cell Painting phenotypic profile (signed KS, 77 features) to DMSO centroid (dimensionless distance); 5 or 10 uM (library dependent); higher = stronger phenotypic change vs DMSO (phenoactivity)
Details in all cases: 48 h
786-O = tested on: 786-O
Summary of the method: (§1)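 Five cancer lines, together with a healthy fibroblast line, received library compounds for 48 h at a library-dependent 10 or 5 uM and 0.1% DMSO final. Harmony then derived 77 features from confocal 20X images (9 fields/well) of the stained cells, scoring each as a signed Kolmogorov-Smirnov statistic against same-plate vehicle wells. After plate-position correction, correlation weighting and replicate averaging at the top dose, phenoactivity was taken as each profile's Euclidean distance to the median vehicle profile.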

A549 = tested on: A549
Summary of the method: as §1

DU145 = tested on: DU145
Summary of the method: as §1

FB = tested on: FB
Summary of the method: as §1

HEPG2 = tested on: HEPG2
Summary of the method: as §1

OVCAR4 = tested on: OVCAR4
Summary of the method: as §1

Compound	Euclidean distance (786-O)	Euclidean distance (A549)	Euclidean distance (DU145)	Euclidean distance (FB)	Euclidean distance (HEPG2)	Euclidean distance (OVCAR4)
CCCCCOc1ccccc1/C(=C\SC)n1ccnc1 [Neticonazole Hydrochloride]	1.28	1.44	0.848	0.825	1.31	1.05
CSCC1CN(/N=C/c2ccc([N+](=O)[O-])o2)C(=O)O1 (centres undefined) [Nifuratel]	0.806	0.74	0.807	0.93	1.19	1.09
O=C(C=Cc1ccccc1)NC(NC(=S)Nc1ccc(Cl)cc1)C(Cl)(Cl)Cl (centres undefined)	1.51	2.16	1.33	1.53	2.23	1.08
CCOC(=O)c1ccc(C#Cc2ccc3c(c2)C(C)(C)CCS3)nc1 [Tazarotene]	1.01	1.14	0.728	2.31	0.556	1.27
COc1cc2ncnc(Nc3ccc(Cl)cc3F)c2cc1OC	1.46	1.74	1.56	1.26	1.51	1.01
CC(=O)OCC(=O)[C@@]12OC(C)(C)O[C@@H]1C[C@H]1[C@@H]3C[C@H](F)C4=CC(=O)C=C[C@]4(C)[C@@]3(F)[C@@H](O)C[C@@]12C [Fluocinonide]	1.34	2.13	2.47	1.51	0.846	1.99
CCc1ccc(CCOc2ccc(CC3SC(=O)NC3=O)cc2)nc1 (centres undefined) [Pioglitazone]	0.465	0.586	0.944	0.666	0.336	0.891
C[C@H](NC(=O)CCc1nc2ccccc2c(=O)[nH]1)c1ccccc1	1.42	1.74	1.13	1.04	1.15	1.27
NC(=O)c1cc[n+](CC2=C(C(=O)O)N3C(=O)[C@@H](NC(=O)[C@@H](c4ccccc4)S(=O)(=O)[O-])[C@H]3SC2)cc1 [Cefsulodin sodium]	1.11	0.966	1.58	1.06	0.633	1.15
COc1ccnc(C[S+]([O-])c2nc3cc(-n4cccc4)ccc3[nH]2)c1C (centres undefined) [Ilaprazole sodium]	1.23	0.928	0.81	0.764	0.518	1.26
NC(=O)NO [Hydroxyurea]	1.25	0.771	1.13	0.703	0.79	1.18
CN1CCC(NC(=O)c2cc(-c3c(O)cc(O)cc3Oc3ccc([N+](=O)[O-])cc3)on2)CC1	2.95	3.28	3.66	3.37	5.17	3.04
N[C@@H](Cc1cc(I)c(Oc2ccc(O)c(I)c2)c(I)c1)C(=O)O [Triiodothyronine]	1.04	1.57	1.08	0.968	0.865	1.58
COc1ccc2cccc(CCNC(C)=O)c2c1 [Agomelatine]	0.998	0.774	0.825	0.747	0.603	0.58
CCc1nc2c(C)cc(N3CCN(CC(=O)N4CC(O)C4)CC3)cn2c1N(C)c1nc(-c2ccc(F)cc2)c(C#N)s1 [Ziritaxestat (GLPG1690)]	1.57	1.31	0.685	2.02	1.42	1.68
CC1(C)Cc2c(-c3ccccc3)c(-c3ccc(Cl)cc3)c(CC(=O)O)n2C1 [Licofelone]	0.977	1.12	1.32	1.22	0.815	1.41
C[C@H]1O[C@@H](O[C@H]2CC[C@@]3(C)[C@@H](CC[C@]4(C)[C@@H]3C=C[C@]35OC[C@@]6(CCC(C)(C)C[C@H]63)[C@H](O)C[C@]54C)[C@]2(C)CO)[C@H](O)[C@@H](O[C@@H]2O[C@H](CO)[C@@H](O)[C@H](O)[C@H]2O)[C@H]1O [Saikosaponin D]	2.45	2.4	5.79	1.95	4.11	2.92
Nc1ccn([C@@H]2O[C@H](CO)[C@@H](O)[C@H]2O)c(=O)n1 [Cytidine]	1.92	0.659	1.04	0.943	1.9	1
COc1ccc(CNCc2cccc3ccccc23)cc1	1.72	1.46	0.984	1.27	0.933	1.04
COc1ccc2c(Oc3ccc(NC(=O)c4c(C)n(CC(C)(C)O)n(-c5ccccc5)c4=O)nc3)ccnc2c1	1.16	1.01	1.02	3.08	0.897	0.976
CCN(CC)Cc1cc(Nc2ccnc3cc(Cl)ccc23)ccc1O [Amodiaquine hydrochloride]	2.94	2.7	1.67	3.45	2.69	2.51
C[C@H]1COc2c(N3CCN(C)CC3)c(F)cc3c(=O)c(C(=O)O)cn1c23 [Levofloxacin]	1.07	1.12	0.658	0.922	0.532	1.03
Cc1cc(Nc2cc(N3CCN(C)CC3)nc(Sc3ccc(NC(=O)C4CC4)cc3)n2)n[nH]1 [VX-680 (Tozasertib. MK-0457)]	2.67	3.95	3.26	3.01	1.92	2.98
N=C(N)N [Guanidine HCl]	0.653	0.962	0.525	0.612	0.512	0.648
